The campaign covered roughly 310,000 compounds. About 11,000 (3.5%) were called active. Not shown: some 4% with an inconclusive outcome. Shown is part of a subset that was picked to be rich in actives. A number with no mark means an inactive call. Calls come from the whole dose curve; as a rule, active = well fitted inhibition curve with a large enough effect; inconclusive = small, poorly fitted or top-dose-only effect, or another doubt; inactive = no such curve, though single readings can be large or run the other way.
These molecules were tested against 4'-phosphopantetheinyl transferase ffp (Bacillus subtilis) (UniProt Q9F4F7) (assay: qHTS Assay for Inhibitors of Bacillus subtilis Sfp phosphopantetheinyl transferase (PPTase)). Settings: Biochemical Sfp PPTase activity.
Procedure, shortened: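 Step 1, compound plus 15 nM Sfp-PPTase, 15 min, room temperature. Step 2, add rhodamine-CoA (5 uM) and BHQ-2-YbbR (12.5 uM). Step 3, read 525/598 nm fluorescence at 0 and 30 min.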
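Note: the enzyme is Sfp with the accession as filed and its product quenches rhodamine fluorescence.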
Potency is the fitted concentration of half-maximal effect.
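Throughout, for largest response in the series, negative = inhibition: 0% = enzyme reaction without inhibitor and -100% = no enzyme wells.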

| Structure (SMILES) | largest response in the series, negative = inhibition [%] | Potency |
| --- | --- | --- |
| O=C(CSc1nnc(-c2ccco2)n1CC1CCCO1)c1ccccc1 (centres undefined) |  | 50.1 µM (active) |
| COCCn1c(N)c(NCc2ccccc2)c(=O)[nH]c1=O | -5.84 |  |
| CCOC(=O)C1=C(CN2CCc3ccccc32)NC(=O)NC1c1ccc(Cl)cc1 (centres undefined) | -11.6 |  |
| Cc1oc2cc3oc(=O)ccc3cc2c1C | 6.39 |  |
| O=C(Oc1ccc(F)cc1)N1CCOCC1 | 11.2 |  |
| COC(=O)c1ccc(COC(=O)c2cnc(Cl)c(Cl)c2)cc1 | -10.6 |  |
| O=S(=O)(NC1CCCCC1N1CCC(O)CC1)c1ccc(Cl)cc1 (centres undefined) | 10.1 |  |
| CCOc1ccccc1Nc1ccc2nonc2c1[N+](=O)[O-] | 1.09 |  |
| O=Cc1c(Nc2ccccc2Cl)nc2ccccn2c1=O |  | 31.6 µM (active) |
| O=Cc1cn(-c2ccccc2)nc1-c1ccccn1 | 19.4 |  |
| c1coc(-c2nc3nc4ccccc4n3nc2-c2ccco2)c1 |  | 39.8 µM (active) |
| COc1ccc(CNC(=O)c2cc(C(=O)C3CC3)c[nH]2)cc1 | 19.2 |  |
| CC(=O)C1=C(C)NC(=O)NC1c1ccc2c(c1)OCO2 (centres undefined) | 0.489 |  |
| Fc1ccc(/C=N/n2c(COc3ccccc3)n[nH]c2=S)cc1 |  | 56.2 µM (active) |
| COc1ccc(NC(=O)N2CCCC2C(=O)NCc2ccccc2Cl)cc1 (centres undefined) | 1.27 |  |
| C=CCn1c(=S)[nH]c2scc(-c3ccco3)c2c1=O |  | 20 µM (active) |
| COC(=O)[C@@]1(Cc2ccc(F)cc2)[C@H]2c3cc(C(=O)N(C)C)n(CCc4c[nH]c5ccc(OC)cc45)c3C[C@H]2CN1C(=O)c1ccccc1 | 0.76 |  |
| OCCN1CCN(C(=S)c2ccc(-c3ccccc3)cc2)CC1 |  | 7.08 µM (active) |
| O=C(Nc1ccncc1)Nc1ccc(F)cc1 | 14.5 |  |
| O=c1oc2ccccc2c(NC2CCCCC2)c1NS(=O)(=O)c1ccc(Cl)cc1 | 4.82 |  |
| Cc1ccc2sc(NNC(=O)c3ccc4c(c3)OCCO4)nc2c1C |  | 28.2 µM (active) |
| CC(C)C[C@@H](CC(=O)N[C@@H](CCC(=O)O)CC(=O)O)NC(=O)[C@@H]1CCCC[C@H]1NC(=O)C[C@@H](NC(=O)C[C@H](Cc1c[nH]c2ccccc12)NC(=O)[C@@H]1CCCC[C@H]1N)C(C)C | -18.7 |  |
| Cc1sc2ncn(CC(=O)NCCN(C)C)c(=O)c2c1S(=O)(=O)N1CCC(C)CC1 | 16.8 |  |
| O=C(CN1CCN(Cc2ccccc2)CC1)Nc1ccc(F)c(F)c1 |  | 56.2 µM (active) |

| Structure (SMILES) | largest response in the series, negative = inhibition [%] | Potency |
| --- | --- | --- |
| COc1ccc(Cl)cc1NC(=O)CCN1CCOCC1 | 13.9 |  |
| Cc1ccc(N/C=C/C(=O)c2ccccc2)cc1C | -6.7 |  |
| Nc1ccccc1SCc1cc([N+](=O)[O-])cc2c1OCOC2 | -29.9 |  |
| N#Cc1ccccc1CN1C(=O)S/C(=C/c2cccn2-c2cccc(C(=O)O)c2)C1=O | -18.1 |  |
| Cc1c(-c2cccc(Cl)c2)nc2ccccc2c1C(=O)OCC(=O)N(C)C1CCS(=O)(=O)C1 (centres undefined) | 1.32 |  |
| CCOC(=O)c1c(-c2ccc(-c3ccccc3)cc2)csc1NC(=O)CCC(=O)O | -8.3 |  |
| O=C(Nc1ccccc1Cl)Nc1cccc2cccnc12 | 2.31 |  |
| Cn1c(=O)c2sccc2n(Cc2ccc(Br)cc2)c1=O | 5.6 |  |
| Cc1cc(Nc2ccccc2)n(C(=O)c2ccc(N)cc2)n1 | -8.73 |  |
| COc1ccc(CCn2c(=N)c(C(=O)NCc3ccco3)cc3c(=O)n4cccc(C)c4nc32)cc1 | -13.5 |  |
| O=C(CSc1ccc(-c2ccco2)nn1)Nc1cccc(F)c1 |  | 15.8 µM (active) |
| COc1cc(S(=O)(=O)Nc2ncn[nH]2)ccc1Cl | -14.8 |  |
| Cc1ccccc1CNC(=O)CCC(=O)N1Cc2ccccc2Oc2ncccc21 | 19 |  |
| CCC(NC(=O)c1ccccc1NC(=O)c1ccccc1)C(=O)NNC(=O)CSc1nc2ccccc2o1 (centres undefined) | -1.67 |  |
| O=C(NCc1ccc(Cl)cc1)C1CCN(S(=O)(=O)c2cccs2)CC1 | 2.39 |  |
| COc1cc(NC(=O)CN2C(=O)NC(C)(c3ccc(OC(F)F)cc3)C2=O)cc(OC)c1OC (centres undefined) | 17.8 |  |
| N#Cc1nc(-c2ccc(OCc3ccccc3)cc2)oc1NCCCN1CCOCC1 |  | 44.7 µM (active) |
| N#Cc1ccccc1-n1c(N)c(C(=O)N2CCCC2)sc1=S |  | 25.1 µM (active) |
| C=CC1=C2C=C(C3CC3)N(CC(C)C)C=C2C(=O)C(C)(OC(=O)c2ccco2)C1=O (centres undefined) | 5.15 |  |
| CCOc1ccc(S(=O)(=O)NCCCn2ccnc2)cc1NC(C)=O | 13.6 |  |
| C/C(=N\Nc1ncc(Cl)cc1Cl)c1cccs1 |  | 39.8 µM (active) |
| O=C(Cc1cccs1)Nc1cccc(-c2nc3ccccc3[nH]2)c1 | 9.29 |  |
| CCOc1ccccc1NC(=O)Cn1nnc(C(=O)NCc2cccs2)c1N |  | 50.1 µM (active) |
| Oc1ccc(-c2onc3ccc(Cl)cc23)cc1 |  | 22.4 µM (active) |

| Structure (SMILES) | largest response in the series, negative = inhibition [%] | Potency |
| --- | --- | --- |
| CCc1ccc(Oc2coc3cc(O)ccc3c2=O)cc1 | 12.7 |  |
| COc1ccc(CCN2C(=O)C3CC=C(C)CC3C2=O)cc1OC (centres undefined) | 7.59 |  |
| Cc1ccc(N2CC(C(=O)NCCS(=O)(=O)N3CCN(c4ccccc4)CC3)CC2=O)cc1 (centres undefined) | 5.68 |  |
| CCOC(=O)c1[nH]c2c(c1-c1ccccc1)C(=O)CC(c1ccc(Cl)cc1)C2 (centres undefined) | 5.24 |  |
| CCOC(=O)c1c(NC(=O)Cn2nc(C(F)(F)F)cc2C)sc2c1CCC2 | -2.66 |  |
| COc1ccc(C(=O)NCc2nnc(SCC(=O)NC3=NCCS3)n2C)cc1 | -3.34 |  |
| COc1cc(NC(=O)c2ccccc2)c(OC)cc1NC(=O)Cc1ccccc1 | -10.9 |  |
| COc1ccc(N2C(=O)CC(N3CCC(C(N)=O)CC3)C2=O)cc1 (centres undefined) | -13.3 |  |
| Cc1cccc([C@@H]2[C@@H]3C(=O)N(Cc4ccccc4)C(=O)[C@@H]3[C@]3(C)C(=O)N(c4ccc(Br)cc4)C(=O)N23)c1 | 0.791 |  |
| CCOc1ccc2[nH]c(=O)c(C(c3nnnn3CCOC)N3CCOCC3)cc2c1 (centres undefined) | 17.1 |  |
| C[C@H]1Cc2c(COc3ccccc3)nc3c(c2CO1)CN(C(=O)Nc1cccc(C#N)c1)CC3 | 13.6 |  |
| O=C(Oc1ccccc1Cl)c1ccc(N2CCOCC2)c([N+](=O)[O-])c1 | -20.5 |  |
| O=S(=O)(NCCNS(=O)(=O)c1ccccc1)c1ccccc1 | 14.7 |  |
| CSc1nnc(SCc2nc3sc(C(=O)O)c(C)c3c(=O)[nH]2)s1 |  | 12.6 µM (active) |
| COc1ccc(NS(=O)(=O)c2cccc3nsnc23)cc1Cl | 13.3 |  |
| CCCCCCC(O)(CCN1CCCCC1)c1ccccc1 (centres undefined) | 9.61 |  |
| O=C(N/N=C/c1ccco1)c1ccc(C(=O)N/N=C/c2ccco2)o1 | 22 |  |
| Cc1ccc(NC(=O)c2csc3c2CCCC3)cc1 | -32.4 |  |
| CCOC(=O)COn1c(=O)c(-c2ccc(OCC)cc2)[n+]([O-])c2ccccc21 | 1.13 |  |
| CCOC(=O)c1c(NC(=S)Nc2ccccc2C)sc2c1CCC2 | -14.6 |  |
| CC(C)C(=O)Nc1ccc(C(=O)NNC(=O)c2cccs2)cc1 | -14.7 |  |
| Cc1c(Cl)cccc1NC(=S)NCc1ccc2c(c1)OCO2 | 0.527 |  |
| CCCn1cc(S(=O)(=O)c2ccc(C)cc2)c(=O)c2cc(OCC)ccc21 | 0.066 |  |
| O=C(Nc1ccccc1)c1ccco1 | 19.8 |  |

| Structure (SMILES) | largest response in the series, negative = inhibition [%] | Potency |
| --- | --- | --- |
| Cc1cc(=O)oc2c1ccc1ccccc12 | 3.98 |  |
| CC(Sc1nnc2c(n1)C1CCC2(C)C1(C)C)C(=O)Nc1ccccc1 (centres undefined) | 6.3 |  |
| Oc1ccccc1CN1CCN(C(c2ccccc2)c2ccccc2)CC1 | -13.4 |  |
| O=C(NCc1ccc(Cl)cc1)NCc1ccc(Cl)cc1 | -3.32 |  |
| CCCc1cc(-c2n[nH]c(=S)n2CC)c2ccccc2n1 | -1.53 |  |
| COc1ccc(OC)c(Nc2nc(-c3ccc(O)c(O)c3)cs2)c1 | -45.7 |  |
| COC1=C(N2CCOCC2)C(=O)c2ccccc2C1=O | -22.9 |  |
| Cc1ccc(Cc2c(C)nc3nc(SCC(=O)NCCN4CCOCC4)nn3c2C)cc1 | -2.31 |  |
| CC(C)[C@H](NC(=O)N1c2ccccc2NC(=O)[C@@H]1C(C)C)C(=O)N[C@H](C(=O)O)c1ccccc1 | 21 |  |
| O=C(NC1CCCC1)C(c1ccco1)N(C(=O)c1csnn1)c1ccccc1 (centres undefined) | 19.9 |  |
| COc1cc2c(cc1OC)CN(C(=O)c1cc(S(=O)(=O)N3CCCCC3)ccc1Cl)CC2 | 8.46 |  |
| COc1ccc(N=Nc2c(-c3ccc(OC)cc3)[nH]oc2=O)cc1 | 24.2 |  |
| COc1ccccc1N1CC(C(=O)Nc2nnc(SCC(=O)NCC3CCCO3)s2)CC1=O (centres undefined) |  | 50.1 µM (active) |
| O=C(NC(c1ccccc1)c1ccccc1)N1CCN(CCO)CC1 | 5.46 |  |
| COc1cc(C2C3=C(CCCC3=O)OC3=C2C(=O)CCC3)ccc1OCC(=O)Nc1ccccc1 | -3.15 |  |
| Cc1cc(C)nc(N/N=C/c2c(C)oc3ccccc23)n1 | -2.54 |  |
| Cc1nc2nc(C)c(NS(=O)(=O)c3ccc(C(C)(C)C)cc3)c(=O)n2[nH]1 | 14.4 |  |
| CCOc1ccc(S(=O)(=O)NCC2CCCO2)cc1 (centres undefined) | 12.6 |  |
| O=C1N/C(=C/c2cccn2-c2ccccc2)C(=O)N1c1cccc(Cl)c1 | 12.7 |  |
| C[C@H](NC(=O)c1nc[nH]c1C(=O)NCC(=O)OC(C)(C)C)c1ccccc1 | 10.2 |  |
| NS(=O)(=O)c1ccc(CCNC(=O)Nc2ccc(Cl)cc2)cc1 | 7.27 |  |
| Cc1ccnc(-n2sc3ccccc3c2=O)n1 |  | 2.51 µM (active) |

— PubChem BioAssay AID1490 (National Center for Advancing Translational Sciences (NCATS), 2009)
